D1 potentiator: enhances dopamine response at the human D1 receptor. P21728. HEK293 TREx D1 cells, calcium flux, dopamine EC20 potentiation. potentiation, % at 10 µM. hit rate 0.036% among 360,000. AID 504651; in the data active means potentiation above about 30%; further: 0% is about no effect
Target sequence (P21728 whole entry, looked up): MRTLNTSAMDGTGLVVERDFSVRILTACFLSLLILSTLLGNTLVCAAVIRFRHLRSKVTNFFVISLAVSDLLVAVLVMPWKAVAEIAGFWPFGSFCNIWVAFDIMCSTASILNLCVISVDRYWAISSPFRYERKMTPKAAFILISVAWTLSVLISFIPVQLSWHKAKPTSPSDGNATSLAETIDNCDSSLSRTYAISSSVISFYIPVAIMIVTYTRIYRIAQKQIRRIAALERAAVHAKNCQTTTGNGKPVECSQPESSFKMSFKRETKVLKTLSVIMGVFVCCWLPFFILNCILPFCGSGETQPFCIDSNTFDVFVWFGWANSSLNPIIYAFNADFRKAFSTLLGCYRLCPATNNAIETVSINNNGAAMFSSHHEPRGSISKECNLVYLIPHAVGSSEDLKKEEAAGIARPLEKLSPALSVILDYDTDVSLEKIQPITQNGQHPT
D1 agonist: activates the human D1 dopamine receptor; activation, % at 2 µM; P21728; hit rate 1% among 360,000; HEK293 T-REx D1 cells, calcium flux, agonist mode; in the data active means activation above about 30%; further: 0% is about no effect
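Inducible HEK293 T-REx D1 cells, force-coupled to calcium signalling, were plated at 4000 cells/well with tetracycline and held overnight at 30 C. After no-wash calcium dye loading, compound-evoked calcium rise over 180 s flagged agonists.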
GRP78 ERSR act: inducers of ER stress response in human glioma cells; U87-MG GRP78 promoter luciferase reporter, 16 h; Potency, µM, without a hit: at the top dose activation, usual class: activators; hit rate 0.02% among 420,000; AID 602332; further: potency means the concentration at half of the fitted maximal effect; series mostly up to about 76 µM; % of control where 0% means no effect; nearly all actives have a fitted effect of over 35% in size
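ERSR induction read as luciferase luminescence (Bright-Glo, 10 min at room temperature) in stably transfected human U87-MG glioma cells exposed to compounds for 16 h, using GRP78 as sensor.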
D1 antagonist: blocks dopamine activation of the human D1 receptor. hit rate 3.2% among 360,000. activity change, negative = inhibition, % at 10 µM. HEK293 TREx D1 cells, calcium flux, dopamine EC80; active compounds read low. P21728; in the data active means activity change below about -30%; further: on the % scale 0 is the no-effect control and ±100 the full control effect
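After overnight tetracycline induction at 30 C, force-coupled D1 HEK293 cells took up a no-wash calcium dye at room temperature. Compounds were added and monitored 180 s, and the response to EC80 dopamine was then recorded.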
TRHR enhancer-1: TRH receptor (human) allosteric enhancement; TRHR cells, fluo-8 calcium fluorescence, EC20 TRH enhancement; enhancement, % at 2 µM; hit rate 0.66% among 360,000; in the data active means enhancement above about 30%; further: 0% is about no effect
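TRHR-expressing cells loaded with fluo-8 calcium dye were read kinetically (ex 480/em 530) during compound addition, then stimulated with an EC20 of TRH (10 nM final). Enhancement of the Gq-mediated intracellular calcium response was scored.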
TRHR agonist-1: activates the human TRH receptor. P34981. TRHR cells, calcium flux fluo-8, FDSS agonist mode. activation, % at 2 µM. hit rate 0.18% among 360,000. AID 493084; in the data active means activation above about 30%; further: 0% is about no effect
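TRHR-expressing cells loaded with fluo-8 calcium dye; 23 nL library compound pin-transferred, kinetic FDSS fluorescence (Ex 480/Em 530) recorded about 180 s for agonist-induced calcium release, before a 10 nM TRH EC20 addition for potentiator mode.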
TRHR enhancer-2: confirmation of human TRH receptor allosteric enhancers; shares compounds with TRHR enhancer-1; TRH receptor cell assay, enhancer confirmation qHTS; activity change, negative = inhibition, % at 46.1 µM; 970 tested, under 10 active; AID 493076;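 further: compound effect scored on response to added TRH at EC20 of 10 nM; 0% is about no effect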
TRHR agonist-2: human TRH receptor agonism confirmation | shares compounds with TRHR enhancer-1 | TRHR-expressing cells, agonist activation read-out | Potency, µM (top dose mostly 46.1 µM), for inactives: at the highest dose activation, most hits filed as activators | hit rate 8% among 970 | AID 493078; further: potency means the concentration at half of the fitted maximal effect; 0% is about no effect; nearly all actives have a fitted effect of over 75% in size
Starred values were filed as active, the others as inactive. In the library only some 4% were active in any assay of this set; here they are far more common. Unless noted, the call rests on the fitted dose curve; in most records, active means well fitted curve in the direction sought with a large enough effect; inconclusive means small, poorly fitted or top-dose-only effect, or another doubt; inactive means no such curve, though single readings can be large; an effect the other way counts as inactive or inconclusive.

How did C=CCCCCCCCCC(=O)Nc1c[nH]c(=O)[nH]c1=O do in these assays?
D1 potentiator: 6; D1 agonist: 3; GRP78 ERSR act: -4%; D1 antagonist: -4; TRHR enhancer-1: -8; TRHR agonist-1: 0

What do the screens show for `O=C(CSc1ccnc(=O)[nH]1)NCc1ccc(F)cc1`?
D1 potentiator: 0; D1 agonist: 0; GRP78 ERSR act: -1%; TRHR enhancer-1: 1; TRHR agonist-1: 1

How did CCOC(=O)c1[nH]cnc1C(=O)Nc1ccc(C)cc1 do in these assays?
D1 potentiator: 1; D1 agonist: 1; GRP78 ERSR act: -3%; D1 antagonist: 13; TRHR enhancer-1: 51*; TRHR agonist-1: 0; TRHR enhancer-2: -2; TRHR agonist-2: 5%

Results for CCC(C)NCC(O)(c1ccc(Cl)cc1)c1ccc(Cl)cc1 (configuration not stated) ?
D1 potentiator: -3; D1 agonist: 6; GRP78 ERSR act: -6%; D1 antagonist: 11; TRHR enhancer-1: 50*; TRHR agonist-1: 1; TRHR enhancer-2: -5; TRHR agonist-2: inconclusive

How did CCOC(=O)c1[nH]c2ccc(F)cc2c1NC(=O)CN1CCc2cc(OC)c(OC)cc2C1 do in these assays?
D1 potentiator: 0; D1 agonist: 1; D1 antagonist: 4; TRHR enhancer-1: 43*; TRHR agonist-1: 0; TRHR enhancer-2: 3; TRHR agonist-2: 0%

Results for Cc1cc(NC(=O)C2C3C(=O)N(c4cccnc4)C(C(=O)NC(C)(C)C)C34C=CC2(C)O4)no1 (configuration not stated) ?
D1 potentiator: -8; D1 agonist: 3; GRP78 ERSR act: 1%; D1 antagonist: -10; TRHR enhancer-1: 42*; TRHR agonist-1: 0; TRHR enhancer-2: 2; TRHR agonist-2: 5%

What do the screens show for `Cc1ccc(NC2=C(C(=O)c3ccccc3)N(C)S(=O)(=O)c3ccccc32)cc1`?
D1 potentiator: -1; D1 agonist: 1; GRP78 ERSR act: -4%; D1 antagonist: -5; TRHR enhancer-1: -7; TRHR agonist-1: 0

How did C#CC1(O)CC(C)NCC1(C)CCC#N (configuration not stated) do in these assays?
D1 potentiator: 1; D1 agonist: -1; GRP78 ERSR act: -3%; D1 antagonist: -7; TRHR enhancer-1: -3; TRHR agonist-1: 1

How did CCOc1ccccc1N1CC(c2nc3ccccc3n2CCCOc2ccc(OC)cc2)CC1=O (configuration not stated) do in these assays?
D1 potentiator: 0; D1 agonist: 0; GRP78 ERSR act: -3%; D1 antagonist: 27; TRHR enhancer-1: -20; TRHR agonist-1: -1

How did Cc1ccc(NC(=O)CSc2nc3nc(C)c(Br)cc3[nH]2)cc1F do in these assays?
D1 potentiator: -3; D1 agonist: 3; GRP78 ERSR act: 14%; D1 antagonist: -31*; TRHR enhancer-1: 81*; TRHR agonist-1: 0; TRHR enhancer-2: -8; TRHR agonist-2: 0%

Results for Cc1ccc(CNC(=O)/C=C/c2ccccc2Cl)cc1 ?
D1 potentiator: -3; D1 agonist: 7; GRP78 ERSR act: 0%; D1 antagonist: -12; TRHR enhancer-1: 3; TRHR agonist-1: 2

How did O[C@H](c1cc(C(F)(F)F)nc2c(C(F)(F)F)cccc12)[C@H]1CCCCN1 do in these assays?
GRP78 ERSR act: 0%

How did Cc1[nH]c2ccc(F)cc2c1CCNC(=O)C1CCCCC1C(=O)OCC(F)(F)F (configuration not stated) do in these assays?
D1 potentiator: 0; D1 agonist: 0; GRP78 ERSR act: -3%; D1 antagonist: -18; TRHR enhancer-1: -1; TRHR agonist-1: 0

What do the screens show for `Cc1ccc(/C=C(\C#N)C(=O)NCCN2CCOCC2)cc1`?
D1 potentiator: 0; D1 agonist: 3; GRP78 ERSR act: -4%; D1 antagonist: 3; TRHR enhancer-1: 3; TRHR agonist-1: 0

How did O=[N+]([O-])c1ccccc1S(=O)(=O)Nc1cccc(-c2ccc3nncn3n2)c1 do in these assays?
D1 potentiator: -6; D1 agonist: 6; GRP78 ERSR act: -3%; D1 antagonist: -6; TRHR enhancer-1: 46*; TRHR agonist-1: 1; TRHR enhancer-2: 3; TRHR agonist-2: 0%

What do the screens show for `CN(C)S(=O)(=O)c1ccc2c(c1)c(=O)c(C(=O)NCCCN1CCCCCC1)cn2C`?
D1 potentiator: 3; D1 agonist: 0; GRP78 ERSR act: -2%; D1 antagonist: 5; TRHR enhancer-1: 0; TRHR agonist-1: 0

How did CC(C)CC(=O)c1c[nH]c(C(=O)NCc2cccs2)c1 do in these assays?
D1 potentiator: -1; D1 agonist: -1; GRP78 ERSR act: -9%; TRHR enhancer-1: 44*; TRHR agonist-1: -1; TRHR enhancer-2: 5; TRHR agonist-2: 0%

Results for Cc1ccccc1Nc1nc(N)nc(COC(=O)CC2CC3CCC2C3)n1 (configuration not stated) ?
D1 potentiator: 0; D1 agonist: 2; GRP78 ERSR act: -1%; D1 antagonist: 1; TRHR enhancer-1: 51*; TRHR agonist-1: -1; TRHR enhancer-2: 0; TRHR agonist-2: 1%

What do the screens show for `CN(C)C(=O)c1ccc(NS(=O)(=O)c2ccc3c(c2)OCCO3)cc1`?
D1 potentiator: -6; D1 agonist: 2; GRP78 ERSR act: -5%; D1 antagonist: -14; TRHR enhancer-1: 66*; TRHR agonist-1: 0; TRHR enhancer-2: -1; TRHR agonist-2: 0%

What do the screens show for `COC(=O)c1ccc(N2CCN(CCNC(=O)Nc3ccc(OC)cc3)CC2)cc1`?
D1 potentiator: -4; D1 agonist: 1; GRP78 ERSR act: -1%; D1 antagonist: -4; TRHR enhancer-1: 0; TRHR agonist-1: 0

Results for CCNS(=O)(=O)c1ccc(NC(=O)c2c(-c3ccccc3)noc2C)cc1 ?
D1 potentiator: -5; D1 agonist: 7; GRP78 ERSR act: -1%; D1 antagonist: -3; TRHR enhancer-1: 0; TRHR agonist-1: 0

Results for COc1ccccc1CCN1CCCC(CN(C)CC(C)(C)CO)C1 (configuration not stated) ?
D1 potentiator: -2; D1 agonist: 1; GRP78 ERSR act: -3%; D1 antagonist: 22; TRHR enhancer-1: 24; TRHR agonist-1: 24

Results for O=C(NCC(c1ccco1)N1CCc2ccccc21)c1ccccc1 (configuration not stated) ?
D1 potentiator: -8; D1 agonist: 4; GRP78 ERSR act: -2%; D1 antagonist: 0; TRHR enhancer-1: 51*; TRHR agonist-1: 0; TRHR enhancer-2: -9; TRHR agonist-2: 1%

Compound activity: PubChem BioAssay, National Center for Advancing Translational Sciences (NCATS)
